Measured values taken from PubChem BioAssay (NCI).
Compounds without any hit were thinned out: in the full panel of roughly 83,000, 20% have a hit.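 Results are percent growth after 48 hours of single-concentration exposure. 100 means growth as in untreated cells, lower positive values show inhibition; negative values down to -100 show cell death.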 The source made the active and inactive calls. Rule for the calls: active = growth percent below 10; inactive = the rest.

Tested on: SR leukemia
Assay: NCI-60 one-dose screen, 48 h (100 = growth as untreated, 0 = no growth, -100 = all killed)
Conditions: 10 µM

SMILES | growth
C[C@H]1[C@@H](Oc2ccc(-c3cn(-c4ccnc5cc(Cl)ccc45)nn3)cc2)O[C@@H]2OC3(C)CC[C@H]4[C@H](C)CC[C@@H]1[C@@]24OO3 | 12.2% (inactive)
COc1ccc(/C=C/C(=O)c2nc3ccccc3n2Cc2ccc(Br)cc2)cc1 | 25.6% (inactive)
COC(=O)CCn1c(-c2ccc(-n3cc(-c4ccc(O[C@H]5O[C@@H]6OC7(C)CC[C@H]8[C@H](C)CC[C@@H]([C@H]5C)[C@@]68OO7)cc4)nn3)cc2)nc2ccccc21 | -11.8% (active)
C[C@H]1[C@H](OC(=O)CCC(=O)N(CCCc2cn(-c3ccc([N+](=O)[O-])cc3)nn2)CCNc2ccnc3cc(Cl)ccc23)O[C@@H]2OC3(C)CC[C@H]4[C@H](C)CC[C@@H]1[C@@]24OO3 | -15.2% (active)

Tested on: RPMI-8226 leukemia
Assay: as above
Conditions: 10 µM

SMILES | growth
O=C(/C=C/c1ccco1)c1nc2ccccc2n1Cc1ccc(Br)cc1 | -5.78% (active)
O=C(/C=C/c1ccco1)c1nc2ccccc2n1Cc1ccc(F)cc1 | 25.2% (inactive)
COc1cc2cc(C(=O)N3C[C@@H](CCl)c4c3cc(OC(=O)N3CCN(C)[C@@H]5CSSC[C@@H]53)c3ccccc43)[nH]c2c(OC)c1OC | -20.4% (active)
C#CC[Se]C(=O)c1ccc2n[se]nc2c1 | 21.3% (inactive)
O=C(/C=C/c1ccc(Cl)cc1Cl)c1nc2ccccc2n1Cc1ccc(F)cc1 | -31.1% (active)
O=C(/C=C/c1ccc(Cl)cc1)c1nc2ccccc2n1Cc1ccc(Br)cc1 | -13.4% (active)
CCOP(=O)(OCC)C(NC(C)=O)C(=O)SCCN (stereo not given) | 109% (inactive)
COc1cc2cc(C(=O)N3C[C@@H](CCl)c4c3cc(OC(=O)N3CCN(C)[C@@H]5CSSC[C@H]53)c3ccccc43)[nH]c2c(OC)c1OC | -33.9% (active)
COc1ccc2cc([C@H](C)C(=O)[Se]CCC#N)ccc2c1 | -17.8% (active)
CC12OOC(C)(OO1)C2CCC(=O)OCCNc1ccnc2cc(Cl)ccc12 (stereo not given) | 8.42% (active)
CC(C)N=C([Se])NC(=O)c1cccs1 | -4.48% (active)
Cc1ccc2[nH]c(=S)n(-c3ccc(F)cc3)c(=O)c2c1 | 91.5% (inactive)
CCOC(=O)C1=C(Nc2ccccc2)C(=O)OC12C(=O)Nc1ccccc12 (stereo not given) | 104% (inactive)
CC12CCC3(CCC(=O)NCCCNc4ccnc5cc(Cl)ccc45)[C@@](C)(OO[C@]3(C)O1)O2 | 22.2% (inactive)
CC[C@]12C=CCN3CC[C@@]4(c5ccc(OC)cc5N(C)[C@H]4[C@@](O)(C(=O)OC)[C@@H]1OC(=O)CCCC[P+](C1CCCCC1)(C1CCCCC1)C1CCCCC1)[C@@H]32 | -45% (active)
CC(=O)Oc1ccccc1C(=O)[Se]C(=NC(C)C)NC(C)C | -20% (active)
COCCOCCOCCOc1ccc(-n2cc(CCCN(CCNc3ccnc4cc(Cl)ccc34)C(=O)CCC(=O)O[C@@H]3O[C@@H]4OC5(C)CC[C@H]6[C@H](C)CC[C@@H]([C@H]3C)[C@@]46OO5)nn2)cc1 | 26.3% (inactive)
C[C@H]1[C@@H](CC(=O)N[C@@H](Cc2coc3ccccc23)B(O)O)O[C@@H]2OC3(C)CC[C@H]4[C@H](C)CC[C@@H]1[C@@]24OO3 | -7.66% (active)
COP(=O)(CC(F)(F)C(F)(F)F)OC | 12.3% (inactive)
CC12OOC(C)(OO1)C2CCC(=O)NCCNc1ccnc2cc(Cl)ccc12 (stereo not given) | 78.8% (inactive)
CC[C@]12C=CCN3CC[C@@]4(c5ccc(OC)cc5N(C)[C@H]4[C@@](O)(C(=O)OC)[C@@H]1OC(=O)CCC[P+](c1ccc(C)cc1)(c1ccc(C)cc1)c1ccc(C)cc1)[C@@H]32 | -56.3% (active)
CC(C)N=C([Se])NC(=O)c1ccccc1 | 0.145% (active)
CC[C@]12C=CCN3CC[C@@]4(c5ccc(OC)cc5N(C)[C@H]4[C@@](O)(C(=O)OC)[C@@H]1OC(=O)CCC[P+](C1CCCCC1)(C1CCCCC1)C1CCCCC1)[C@@H]32 | -43.4% (active)
CC1=C(COCCOC(=O)c2ccc(S(=O)(=O)F)cc2)C2=C(C)C3(CC3)[C@@](C)(O)C(=O)C2=C1 | 76.4% (inactive)
CC[C@]12C=CCN3CC[C@@]4(c5ccc(OC)cc5N(C)[C@H]4[C@@](O)(C(=O)OC)[C@@H]1OC(=O)CCCC[P+](c1ccc(OC)cc1)(c1ccc(OC)cc1)c1ccc(OC)cc1)[C@@H]32 | -68.8% (active)
CC1=C(CCC=NNC(N)=O)C2=C(C)C3(CC3)[C@@](C)(O)C(=O)C2=C1 | 1.7% (active)
